# Measured values published in PubChem BioAssay AID540301 (National Center for Advancing Translational Sciences (NCATS), 2011).
# Some of the results follow. Inconclusive results are not listed. Unmarked numbers belong to inactive results. Calls come from the whole dose curve; as a rule, active = well fitted curve in the direction sought with a large enough effect; inconclusive = small, poorly fitted or top-dose-only effect, or another doubt; inactive = no such curve, though single readings can be large or run the other way.
# Test: Inhibitors of DNA Polymerase Beta: Hit Validation in HIV-RT Assay
# Conditions: HIV-1 RT polymerase activity, counter-screen; series mostly up to 57.1 µM; activity % (negative = inhibition, positive = activation): at the top concentration
# Excerpt: The base excision repair system in human cells is a target for therapeutic modulation of the response to irradiation treatment and DNA-damaging drugs. A key enzyme in this system is the bi-functional DNA polymerase known as DNA polymerase beta (pol b). […] Using an integrated approach involving discovery of small molecule probes for pol b via qHTS and validation by crystallography and kinetics along with cell-based validation experiments, we will test the hypothesis that base excision repair can be strategically modulated in human cells by targeting pol b. Thus, we anticipate the pol b-specific probes emerging from this research will serve as starting points in the development of clinical agents for use in down regulation of DNA base excision repair during therapeutic interventions against cancer.
# After the completion of the qHTS against the Molecular Libraries Small Molecular Repository (MLSMR), cherry picked compounds were confirmed in the primary qHTS pol beta assay and further characterized in several follow-up assays. To avoid compound promiscuity, we selected a completely unrelated viral polymerase to polymerase beta, HIV reverse transcriptase(RT) as a counter screen. There are distinct differences between the two polymerases, such as source of host and HIV RT is responsible for transcribing the virus' single stranded RNA into double-stranded DNA after entry into its host cell. […] To us, a favorable outcome in this assay is inactivity.
# NIH Chemical Genomics Center [NCGC]
# NIH Molecular Libraries Probe Centers Network [MLPCN]
# Assay Submitter (PI): Samuel Wilson, National Institute of Environmental Health Sciences (NIEHS), NIH
# A stepwise description of the 1536-well assay is shown in next Table. Three microliters of reagents (buffer in column 3 and 4 as negative control and 10 nM Pol beta in columns 1, 2, and 5-48) was dispensed into 1,536-well black solid-bottomed plate. Compounds (23 nL) were transferred via Kalypsys pin tool equipped with 1536-pin array (10 nL slotted pins, V&P Scientific, San Diego, CA). The plates were incubated for 15 min at room temperature, and 1 uL substrate (50 nM final concentration) were added to start the reaction and immediately read at 0 min read on Viewlux reader. The plate were further incubated for 10 min at room temperature, and then read on Viewlux again. Throughout the screen, reagent bottle and all liquid lines were chilled and made light-tight to minimize reagent degradation. All screening operations were performed on a fully integrated robotic system (Kalypsys, San Diego, CA) containing one RX-130 and two RX-90 anthropomorphic robotic arms (Staubli, Duncan, SC). Library plates were screened starting from the lowest and proceeding to the highest concentration, and a double-dipping step of the highest concentration was required to access higher concentrations of compounds. Vehicle-only plates, with DMSO being pin-transferred to the entire column 5-48 compound area, were inserted uniformly at the beginning and the end of each library in order to monitor for and record any shifts in the background, which can be affected by reagent dispensers or loss in enzyme activity overtime. Screening data were corrected, normalized, and concentration-effect relationships were derived by using publicly-available curve fitting algorithms developed in-house (http://ncgc.nih.gov/pub/openhts). A four parameter Hill equation was fitted to the concentration-response data by minimizing the residual error between the modeled and observed responses.
row,Structure (SMILES),"activity % (negative = inhibition, positive = activation) [%]"
1,Cc1c(CCC(=O)O)c(=O)oc2c(C)c(OCc3ccccc3Cl)ccc12,31.4
2,O=C(c1cc2c(s1)CCC2)N1CCN(c2ccccc2)CC1,32.1
3,Cc1ccc2nc(-c3ccncc3)cc(C(=O)Nc3ccc(OC(F)F)cc3)c2c1,31.2
4,COc1ccc(Cc2nnc(NC(=O)Cc3cccs3)s2)cc1,26.1
5,COc1cc([C@H](Cc2ccccc2)NC(C)=O)oc(=O)c1,-11.1
6,O=C(Nc1ccc(S(=O)(=O)Nc2nccs2)cc1)c1cc(-c2ccncc2)nc2ccccc12,20.5
7,Cc1ccc(C(=O)Oc2coc(CSc3nnc(NC(=O)c4cccs4)s3)cc2=O)cc1C,30
